# Experimental data taken from article PMC4336329 (PLoS ONE, 2015).
# About 14,000 (4.5%) of roughly 310,000 compounds showed an effect of 50% or more. The effect is printed as a negative number. What follows is part of a selection rich in strong results, with near analogues and random picks from the rest.
# Molecular target: human ether-à-go-go-related gene (hERG) potassium channel (human, UniProt Q12809)
# Experiment: primary screen, population patch clamp on CHO cells stably expressing hERG; higher = less effect of the substance
# 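Note: peak tail current of the secondary pulse compared with the same well before compound.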
# Sequence of human ether-à-go-go-related gene (hERG) potassium channel (Q12809 whole entry, looked up): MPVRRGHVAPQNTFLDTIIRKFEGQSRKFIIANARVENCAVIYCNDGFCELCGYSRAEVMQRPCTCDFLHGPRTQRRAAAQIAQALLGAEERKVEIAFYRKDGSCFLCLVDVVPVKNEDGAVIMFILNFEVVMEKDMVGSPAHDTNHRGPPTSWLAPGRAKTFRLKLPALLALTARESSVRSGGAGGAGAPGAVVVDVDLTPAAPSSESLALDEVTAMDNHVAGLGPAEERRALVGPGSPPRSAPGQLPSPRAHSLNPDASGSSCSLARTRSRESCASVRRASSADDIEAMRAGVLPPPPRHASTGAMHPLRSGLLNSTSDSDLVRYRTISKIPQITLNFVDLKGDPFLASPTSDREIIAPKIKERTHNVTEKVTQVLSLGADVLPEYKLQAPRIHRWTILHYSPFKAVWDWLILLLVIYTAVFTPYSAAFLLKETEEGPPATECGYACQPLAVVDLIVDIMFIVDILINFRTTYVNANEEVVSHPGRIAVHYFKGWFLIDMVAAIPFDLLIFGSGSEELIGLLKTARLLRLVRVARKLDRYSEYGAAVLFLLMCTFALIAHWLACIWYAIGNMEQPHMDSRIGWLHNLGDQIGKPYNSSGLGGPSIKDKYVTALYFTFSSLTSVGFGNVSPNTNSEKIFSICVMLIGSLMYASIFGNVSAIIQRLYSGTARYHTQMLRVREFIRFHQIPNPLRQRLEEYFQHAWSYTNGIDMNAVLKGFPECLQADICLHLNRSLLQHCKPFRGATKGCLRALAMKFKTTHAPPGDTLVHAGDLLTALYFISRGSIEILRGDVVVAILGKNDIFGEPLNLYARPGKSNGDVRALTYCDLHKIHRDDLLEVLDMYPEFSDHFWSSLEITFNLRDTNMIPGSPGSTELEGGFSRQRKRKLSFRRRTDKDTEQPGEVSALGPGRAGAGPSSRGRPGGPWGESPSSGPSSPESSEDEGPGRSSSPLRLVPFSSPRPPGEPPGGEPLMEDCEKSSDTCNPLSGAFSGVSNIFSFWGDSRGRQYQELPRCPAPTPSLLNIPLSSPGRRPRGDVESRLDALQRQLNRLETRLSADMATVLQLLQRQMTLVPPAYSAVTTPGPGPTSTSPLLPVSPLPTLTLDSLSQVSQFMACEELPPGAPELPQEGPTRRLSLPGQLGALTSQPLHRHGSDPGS
row,Structure (SMILES),"hERG current change (%, negative = inhibition) at 10uM [%]"
1,CC#CCN(Cc1ccco1)C(=O)c1ccc(OC2CCN(Cc3ccccn3)CC2)cc1,-60.3
2,CC(=O)OC1CC(c2cc(C(C)(C)C)c(O)c(C(C)(C)C)c2)=NO1 (stereo not drawn),0.755
3,CC(C)[C@H]1C(=O)Nc2ccccc2N1C(=O)N[C@@H](Cc1ccccc1)C(=O)N[C@@H](Cc1ccccc1)C(=O)O,5.66
4,CCCC#CCN1CCN(C23CC4CC(CC(C4)C2)C3)CC1,-16.1
5,Cc1ccc(S(=O)(=O)N(C)C)cc1NC(=O)C(C)N(C)Cc1sccc1C (stereo not drawn),-16.1
6,CCOCCCNc1c(CC)c(C)c(C#N)c2nc3ccccc3n12,-42.3
7,O=C(NCCc1ccccc1)/C(=C/c1ccco1)c1ccccc1,-13.8
8,Cc1cc(N2CCOCC2)n2nc(C)c(-c3ccc(Cl)cc3)c2n1,8.58
9,Cc1c(C(C)NC(=O)Nc2ccc(F)cc2F)cnn1C (stereo not drawn),15.2
10,Clc1ccc(N2CCN(/N=C/c3cccnc3)CC2)cc1,-1.21
11,C/C(=N\Nc1cc(N2CCOCC2)ncn1)c1cccc([N+](=O)[O-])c1,4.5
12,COc1ccc(S(=O)(=O)Cc2ccc(C(=O)N3CCOCC3)o2)cc1,1.23
13,Cc1ccnc(NC(=O)CC(c2ccccc2)c2ccccc2)n1,30.5
14,CC1CCN(CCCNC(=O)c2cc3c(s2)-c2ccccc2OC3)CC1,-74.6
15,Cc1cc(OC(C)C(=O)Nc2cccnc2)ccc1Cl (stereo not drawn),2.05
16,O=C1CC(c2ccco2)CC(O)=C1C=NCCN1CCN(C(=O)Nc2ccc(Cl)cc2)CC1 (stereo not drawn),-66.4
17,COc1cccc(CN(C)CC(=O)NCc2ccccc2Cl)c1,-5.14
18,NC(=O)c1ccccc1NC(=O)N1CCOCC1,-2.02
19,Cc1ccc(CSc2ccc3nnc(-c4ccccn4)n3n2)cc1,-71.8
20,Cc1ccc(C)n1-c1ccc(-c2nnco2)cc1,8.42
21,CCc1nc(N2CCN(C(=O)c3ccco3)CC2)c2oc3ccccc3c2n1.Cl,-64.8
22,COc1ccccc1CNC(=O)[C@H](Cc1c[nH]c2ccccc12)NC(=O)[C@@H]1Cc2ccccc2CN1,-16.5
23,Cc1cc(C)nc(/N=C(\N)Nc2ccc(C(C)C)cc2)n1,-67.5
24,COc1ccc(NC(=O)NCCCN2CCN(c3cc(C)ccc3C)CC2)cc1,-92.2
25,COC(=O)c1cc(Br)c(=O)n(Cc2ccncc2)c1,-1.41

row,Structure (SMILES),"hERG current change (%, negative = inhibition) at 10uM [%]"
1,C=CCc1ccc(OCCN2CCc3ccccc3C2)c(OC)c1.O=C(O)C(=O)O,-67.6
2,COc1ccc(CCNC(=O)c2sc3cc(C)ccc3c2Cl)cc1,3.77
3,CCOC(=O)C1(Cc2ccc(OC)cc2)CCN(C(=O)c2cc(C)nn2C)CC1,-40.5
4,Cc1nc2cc(-c3ccccc3)nn2c(C)c1CCC(=O)NCc1ccco1,-37.4
5,O=C(c1ccc(-n2cncn2)c([N+](=O)[O-])c1)N1CCN(S(=O)(=O)c2cccc(F)c2)CC1,-71.9
6,O=[N+]([O-])c1ccc(CN2CCN(Cc3c[nH]c4ccccc34)CC2)cc1,-77.8
7,C/C(N)=C(/C#N)C(=O)COC(=O)c1ccccc1O,-0.192
8,O=C(O)c1ccccc1S(=O)(=O)NCC(O)COC1CCCCC1 (stereo not drawn),-2.65
9,Clc1ccc2c(c1)C(c1ccccc1Cl)=NCc1nnc(Br)n1-2.c1ccccc1,-6.61
10,Cc1cccn2c(=O)c(C=O)c(N3CCN(c4ccccc4)CC3)nc12,-55.4
11,COc1cc2c(cc1OC)CN(c1ccc([N+](=O)[O-])c(C(F)(F)F)c1)CC2,-8.39
12,O=C(Nc1ccc(S(=O)(=O)NCc2cccnc2)cc1)c1ccco1,10.2
13,CCN(CC(=O)Nc1ccc(NC(C)=O)cc1)C(=O)COc1ccc2ccccc2c1,-10.1
14,CCS(=O)(=O)Nc1ccc(Cc2ccc(NS(=O)(=O)CC)cc2)cc1,-7.91
15,COc1ccccc1Oc1ccc(N2CC(C(=O)OCC(=O)c3ccccc3)CC2=O)cc1 (stereo not drawn),18
16,Cc1nc(C)c(C(=O)C2=C(O)C(=O)N(CCN3CCOCC3)C2c2cccs2)s1 (stereo not drawn),5.12
17,Cc1oc(-c2ccccc2F)nc1CS(=O)(=O)CC(=O)NCc1ccccc1Cl,-17.9
18,CC(C)CCNc1cc(=O)n(C)c(=O)n1C,4.5
19,Cc1cc2cc(CCNC(=O)c3cccc([N+](=O)[O-])c3)c(=O)[nH]c2cc1C,-47.1
20,Cc1nnc(Nc2ccc3c(c2)OCO3)c2ccccc12,-7.51
21,COc1cc(/C=C(\C#N)C(=O)NCc2cccs2)ccc1O,-0.725
22,COc1ccc(C(=O)NC2CC2)cc1OC1CCN(C(C)CSC)CC1 (stereo not drawn),-75.4
23,COc1ccc(N2CCN(CCNC(=O)C3CCN(S(=O)(=O)c4cccs4)CC3)CC2)cc1,-50.7
24,Cc1c(C)c2ccc(OCC(=O)N3CCN(C(=O)C4COc5ccccc5O4)CC3)cc2oc1=O (stereo not drawn),-60.9
25,NC(=O)[C@@H]1CCCN1Cc1nc(-c2ccc(C(F)(F)F)cc2)no1,-5.68

row,Structure (SMILES),"hERG current change (%, negative = inhibition) at 10uM [%]"
1,CCc1ccc2[nH]c(=O)c(CN(CCN(C)C)C(=O)Nc3ccccc3OC)cc2c1,-64.7
2,Cc1c(NC(=O)CN(c2ccc(F)cc2)S(=O)(=O)c2ccccc2)c(=O)n(-c2ccccc2)n1C,-0.664
3,Cc1ccc(-c2nnc(NCc3nc4ccccc4[nH]3)c3ccccc23)cc1S(=O)(=O)N1CCCCC1.Cl,-7.08
4,O=[n+]1c2c(n([O-])c3cc(Br)ccc31)CCC2,-2.98
5,CCCC(=O)N1CCN(c2ccc(NC(=O)c3cc4ccccc4o3)cc2)CC1,-13.4
6,CCc1nnc(NC(=O)CSc2nnc(C(C)NC(=O)c3ccccc3F)n2C)s1 (stereo not drawn),9.22
7,N#Cc1ccc(S(=O)(=O)N2CCN(CC(=O)Nc3ccccc3C(=O)NC3CC3)CC2)cc1,-73.9
8,CCC(=O)Oc1ccc2c(C)cc(=O)oc2c1C,0.0333
9,Cl.Nc1nonc1C(=O)NCCNCc1ccccc1OCc1ccccc1F,-60.5
10,O=C(COc1cccnc1[N+](=O)[O-])Nc1ccc2c(c1)OCO2,6.1
11,O=C(Cn1cnc2c(oc3nc4c(cc32)CCCC4)c1=O)Nc1cccc(Cl)c1,16.2
12,CCN(CC)c1ccc(NC(=O)Cn2cc3c(n2)CCC(C)C3)c(C)c1 (stereo not drawn),-3.35
13,Cc1ccccc1NS(=O)(=O)c1ccc(C)c(C(=O)N2CCOCC2)c1,1.47
14,O=C1CCc2cc(S(=O)(=O)N3CCC(C(=O)NC4CCCC4)CC3)ccc2N1,-4.68
15,COc1ccc(C(=O)N/C(=C\c2ccc3c(c2)OCO3)C(=O)NCCc2nc3ccccc3[nH]2)cc1,-39.4
16,Cc1ccc(/C=C2\SC(=S)N(c3cccnc3)C2=O)o1,6.67
17,Cc1ccc(-c2cc(C(=O)OCC(=O)N(C)C3CCS(=O)(=O)C3)c3ccccc3n2)o1 (stereo not drawn),-19.1
18,Cn1nc(C(=O)N2CCN(S(=O)(=O)/C=C/c3ccccc3)CC2)c2ccccc2c1=O,-65.1
19,Cc1cc(C)c(S(=O)(=O)Nc2cccc(C(=O)O)c2)cc1S(=O)(=O)Nc1cccc(C(=O)O)c1,18.2
20,CC(C#N)Sc1nnc(-c2ccccc2F)n1C1CC1 (stereo not drawn),18.2
21,CCc1nc2ccc(C(=O)N3CCN(c4ccccc4)CC3)cc2nc1CC,-5.04
22,CCCCC(=O)Nc1cc(C)c2c(=O)oc3ccccc3c2n1,4.39
23,Cc1noc(NS(=O)(=O)c2ccc(NC(=O)C34CCC(CC3)C4)cc2)c1C,-9.55
24,O=S(=O)(c1ccc(Br)cc1)N1CCn2c(nc3ccccc32)C1,-7.4
25,CC1CCN(CC(=O)Nc2ccc(S(=O)(=O)N3CCC(C)CC3)cc2)CC1.Cl,-42.8

row,Structure (SMILES),"hERG current change (%, negative = inhibition) at 10uM [%]"
1,Cc1cccc(-c2cc3nc(C)cc(NCCCn4ccnc4)n3n2)c1,-59.3
2,Oc1ccc(Br)cc1CNn1cnnc1,13.9
3,CSCc1ccc(C(=O)N2CCCC(Nc3ccc(F)cc3)C2)o1 (stereo not drawn),-18.7
4,COC(=O)/C=C1\C(=O)N(c2nc3ccc(OC)cc3s2)C(=S)N1c1ccc(F)cc1,-7.23
5,NS(=O)(=O)c1cc(C(=O)NC2CCSc3ccccc32)ccc1Cl (stereo not drawn),7.27
6,COc1ccccc1CN1CCN(Cc2nc(-c3cccs3)no2)CC1,-42.8
7,Cn1c(=O)oc2cc(S(=O)(=O)CCC(=O)N3CCN(c4ccccc4F)CC3)ccc21,1.03
8,O=C(/C=C/c1ccc(OC2CSC2)cc1)c1ccccc1,10.1
9,O=C(CN1CCN(c2ccccn2)CC1)Nc1ccc([N+](=O)[O-])cc1C(=O)Nc1ccccc1F,-34.7
10,O=C(CCNC(=O)c1ccccc1Cl)NCCCSc1ccccc1,-8.64
11,O=C(OCC(=O)N1CCN(C(=O)c2ccco2)CC1)c1ccc(Cl)cc1,-38.7
12,Cc1ccc(SCc2cn3cccnc3n2)cc1,11.1
13,CCOC(=O)c1oc2ccccc2c1CN1CCCCC1.Cl,-55
14,CC(=O)O[C@@]12CO[C@@H]1C[C@H](OC1OCC(O)C(O)C1O)[C@@]1(C)C(=O)[C@H](O)C3=C(C)[C@@H](OC(=O)[C@H](O)[C@@H](NC(=O)c4ccccc4)c4ccccc4)C[C@@](O)([C@@H](OC(=O)c4ccccc4)C12)C3(C)C (stereo partly drawn),-7.05
15,CCCC(=O)Nc1ccc2c(c1)nc(CCN1CCN(c3ccccn3)CC1)n2C,-25.5
16,Cc1ccc(OCC(=O)N2CCN(C(=O)c3cccc(F)c3)CC2)cc1,-13.3
17,Cc1ccc(NC(=O)CN2c3cccc4cccc(c34)S2(=O)=O)cc1S(=O)(=O)N1CCOCC1,0.358
18,Cc1ccc(CCN2CC(C(=O)O)CC2=O)cc1 (stereo not drawn),-0.636
19,CCOc1ccc(CN2CCN(C(=O)c3cccc(F)c3)CC2)cc1.O=C(O)C(=O)O,-62
20,COc1ccc2c(C(=O)c3ccc(C)cc3)n(CCC(N)=O)[n+]([O-])c2c1,-6.56
21,Cc1ccc(/C=C/C(=O)NCc2ccccn2)o1,-26.4
22,Cc1cccc(NC(=O)N2CCC(n3nnc4cc(C)ccc43)CC2)c1,-62.9
23,Cc1ccc(-n2cc(CN(C)Cc3nccn3C)c(-c3ccc(F)cc3)n2)cc1,-37.6
24,Cc1c(-c2cccc(Cl)c2)nc2ccccc2c1C(=O)N1CCC2(CC1)OCCO2,-47.4
